Most compounds without a hit are left out; they make up all but 1.2% or so of the library.
BioA inh: M. tuberculosis BioA enzyme inhibitors, primary screen, biochemical, plate reader, single point, HTS. purified M. tuberculosis BioA enzyme. inhibition, % at 9.99 µM. 360,000 tested, 0.096% active. AID 602481, 2012; in the data active = inhibition above about 40%
Y pestis TopoI: Yersinia pestis topoisomerase I inhibitors, primary screen, biochemical, cleavage product accumulation, plate reader, single point | DNA topoisomerase I (Yersinia pestis CO92) | Y. pestis Topo-I cleavage product accumulation | activity, % at 10 µM | 360,000 tested, 0.064% active; in the data active = activity above about 50%, passing the limit was not always enough
PrP UTR inh: inhibition of PrP 5' UTR reporter expression. inhibition, % (no concentration beside the values). cell-based PrP 5' UTR mRNA reporter, plate reader. 340,000 tested, 0.35% active. AID 488862, 2010; in the data active = inhibition above about 52%; note: 0 = median of the neutral control wells
FadD28 FP inh: inhibitors of FadD28 bisubstrate probe binding, primary screen, biochemical, fluorescence polarization, single point; Mycobacterium tuberculosis FadD28 fatty-acid-AMP ligase; inhibition, % at 12.5 µM; 360,000 tested, 0.22% active; in the data active = inhibition above about 8.5%, passing the limit was not always enough
TcdB inh: TcdB glycohydrolase inhibitors, primary screen, biochemical, single point, plate reader. Toxin B (Clostridioides difficile), P18177. TcdB glycohydrolase enzymatic assay. inhibition, % at 9.99 µM. 350,000 tested, 0.24% active. AID 652162, 2013; in the data active = inhibition above about 10%
Target sequence (P18177 whole entry, looked up): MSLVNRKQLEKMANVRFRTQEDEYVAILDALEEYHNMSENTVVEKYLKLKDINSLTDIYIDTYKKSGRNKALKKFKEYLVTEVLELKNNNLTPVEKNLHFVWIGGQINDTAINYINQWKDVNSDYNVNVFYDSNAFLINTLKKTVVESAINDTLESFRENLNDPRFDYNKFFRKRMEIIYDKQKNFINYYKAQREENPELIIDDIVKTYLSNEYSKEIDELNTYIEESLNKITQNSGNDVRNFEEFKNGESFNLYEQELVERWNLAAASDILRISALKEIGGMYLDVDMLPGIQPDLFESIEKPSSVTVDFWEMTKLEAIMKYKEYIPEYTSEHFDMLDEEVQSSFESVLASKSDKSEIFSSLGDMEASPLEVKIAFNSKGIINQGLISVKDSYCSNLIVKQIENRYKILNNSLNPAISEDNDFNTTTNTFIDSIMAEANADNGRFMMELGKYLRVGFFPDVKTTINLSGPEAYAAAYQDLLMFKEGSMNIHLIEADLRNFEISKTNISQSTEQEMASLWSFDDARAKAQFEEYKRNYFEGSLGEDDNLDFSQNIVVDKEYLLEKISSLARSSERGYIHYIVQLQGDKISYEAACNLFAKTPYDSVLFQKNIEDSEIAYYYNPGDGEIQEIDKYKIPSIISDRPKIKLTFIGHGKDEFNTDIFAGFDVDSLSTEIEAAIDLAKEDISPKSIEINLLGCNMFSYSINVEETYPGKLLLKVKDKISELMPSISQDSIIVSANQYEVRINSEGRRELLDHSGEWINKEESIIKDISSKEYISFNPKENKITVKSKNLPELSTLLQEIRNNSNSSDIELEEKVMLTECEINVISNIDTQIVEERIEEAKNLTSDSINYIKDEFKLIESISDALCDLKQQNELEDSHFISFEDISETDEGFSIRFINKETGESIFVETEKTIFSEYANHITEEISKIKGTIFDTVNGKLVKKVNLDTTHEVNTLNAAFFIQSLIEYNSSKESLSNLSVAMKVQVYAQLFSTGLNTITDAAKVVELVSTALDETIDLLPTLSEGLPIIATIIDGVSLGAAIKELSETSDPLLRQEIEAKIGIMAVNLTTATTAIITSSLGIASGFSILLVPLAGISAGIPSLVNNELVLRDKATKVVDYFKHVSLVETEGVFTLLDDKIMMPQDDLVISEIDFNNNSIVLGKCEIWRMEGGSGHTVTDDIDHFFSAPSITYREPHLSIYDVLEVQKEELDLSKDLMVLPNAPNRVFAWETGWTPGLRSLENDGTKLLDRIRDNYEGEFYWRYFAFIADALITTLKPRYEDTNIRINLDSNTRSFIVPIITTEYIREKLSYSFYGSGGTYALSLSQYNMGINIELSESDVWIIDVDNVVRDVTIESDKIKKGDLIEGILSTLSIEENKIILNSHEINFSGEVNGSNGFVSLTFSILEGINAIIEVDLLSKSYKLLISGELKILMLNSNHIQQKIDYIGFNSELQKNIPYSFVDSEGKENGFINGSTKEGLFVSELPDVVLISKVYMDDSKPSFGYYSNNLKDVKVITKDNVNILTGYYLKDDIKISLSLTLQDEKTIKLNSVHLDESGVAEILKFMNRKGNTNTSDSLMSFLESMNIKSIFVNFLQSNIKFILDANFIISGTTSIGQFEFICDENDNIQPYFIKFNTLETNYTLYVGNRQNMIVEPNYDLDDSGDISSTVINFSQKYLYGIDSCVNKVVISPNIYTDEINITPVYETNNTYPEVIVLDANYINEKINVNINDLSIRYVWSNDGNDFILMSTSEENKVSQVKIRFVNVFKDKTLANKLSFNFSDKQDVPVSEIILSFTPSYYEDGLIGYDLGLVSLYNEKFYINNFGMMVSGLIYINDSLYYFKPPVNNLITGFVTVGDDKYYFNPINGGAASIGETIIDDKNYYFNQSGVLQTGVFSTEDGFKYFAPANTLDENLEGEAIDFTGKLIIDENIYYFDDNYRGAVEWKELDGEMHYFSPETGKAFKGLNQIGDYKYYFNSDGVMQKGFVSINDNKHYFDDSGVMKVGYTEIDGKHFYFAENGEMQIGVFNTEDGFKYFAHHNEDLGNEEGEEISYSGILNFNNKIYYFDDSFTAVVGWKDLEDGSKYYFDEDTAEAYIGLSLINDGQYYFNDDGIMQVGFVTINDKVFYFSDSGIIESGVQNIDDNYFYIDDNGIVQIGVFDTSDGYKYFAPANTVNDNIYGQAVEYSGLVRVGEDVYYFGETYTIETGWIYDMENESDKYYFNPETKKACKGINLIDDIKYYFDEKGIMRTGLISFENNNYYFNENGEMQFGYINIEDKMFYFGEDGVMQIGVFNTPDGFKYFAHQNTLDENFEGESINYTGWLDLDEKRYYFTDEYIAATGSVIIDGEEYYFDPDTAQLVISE
PfHsp40 rescue: rescue of yeast from PfHsp40 toxicity, primary screen, S. cerevisiae, ATP luminescence | S. cerevisiae expressing PfHsp40, growth rescue | growth rescue, % at 12.5 µM | 340,000 tested, 0.68% active | AID 504582, 2011; in the data active = growth rescue above about 28%, passing the limit was not always enough;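 note: yeast W303a lacking pdr1 and pdr3 grown in galactose medium; growth measured after three days at 30 °C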
An asterisk follows results filed as active; nt = no result shown.

SMILES	BioA inh	Y pestis TopoI	PrP UTR inh	FadD28 FP inh	TcdB inh	PfHsp40 rescue
CCOC(=O)C1=Nc2ccccc2C1=[N+]=[N-]	nt	-1	-17	-3	nt	33*
CC(/C=N/NC(=O)CSc1ccccn1)=C\c1ccc(C(C)C)cc1	nt	45	-116	-2	1	7
Cc1cc(C(=O)NNC(=S)NC(=O)/C=C/c2ccccc2Cl)n[nH]1	1	-2	-15	-2	0	56*
CCc1ccc([C@@H]2CC=C(C(=O)O)[C@H](c3ccc(C)cc3)N2S(=O)(=O)c2ccc(C)cc2)cc1	5	14	-60	-7	0	14
Cc1ccc(C(=O)CNc2cccc(Cl)c2)cc1	-1	65*	-22	1	nt	-1
O=C(c1ccc(S(=O)(=O)N2CCCCCC2)cc1)N1CCC(CN2C(=O)c3cccc4cccc(c34)C2=O)CC1	-1	5	-15	-2	nt	44*
Cc1cccc(-n2nnc(C(=O)NCc3ccccc3Cl)c2N)c1	1	4	-17	-1	11*	-1
C[C@H]1CN([C@@H](C)CO)C(=O)c2cc(NC(=O)Nc3ccc4c(c3)OCO4)ccc2O[C@H]1CN(C)Cc1ccc(-c2ccccc2)cc1	-1	nt	nt	nt	1	nt
CCCCCc1ccc(OCCCC[n+]2ccccc2)c(CCCCC)c1	nt	-8	-13	-15	nt	135*
O=C(N/N=C/c1ccc[nH]1)c1sc2ccccc2c1Cl	2	11	-24	-4	nt	498*
CC(C(=O)Nc1ccc(F)c(F)c1F)N(C)CC(=O)Nc1ccccc1Br (stereo not given)	1	6	-19	-1	1	0
Cn1ncc2c(Nc3ccc(Cl)cc3)ncnc21	3	4	-16	-3	3	2
CC(=O)NC(c1ccc2ccccc2c1)c1ccc2cccnc2c1O (stereo not given)	-2	-4	41	0	1	85*
CC(C)CSC1=NSC2=NC(=O)/C(=C\c3coc4ccccc4c3=O)C(=N)N12	nt	1	-19	14*	nt	-1
CN(C)CC#Cc1ccc([C@@H]2[C@H](CO)N3C(=O)CN(C(=O)c4cccc(F)c4)C[C@@H]23)cc1	nt	nt	nt	nt	-2	nt
CSc1nc(-c2ccc(Cl)cc2Cl)[nH]c(=O)c1C#N	1	-1	-15	-20	13*	0
C[C@@H](NC(=O)[C@@H]1[C@@H](CO)[C@@H]2Cn3c(ccc(-c4cccnc4)c3=O)[C@H]1N2C)c1ccccc1	0	nt	nt	nt	0	nt
COC(=O)c1ccc(N2C(=O)CC(N(C)CCc3ccc(OC)c(OC)c3)C2=O)cc1 (stereo not given)	1	11	-10	-1	nt	451*
COc1cc(/C=N/NC(=O)CCn2nnc3ccccc32)ccc1O	nt	-2	-8	-3	2	-1
Cc1cccc(-n2ncc3c(N(CCO)CCO)ncnc32)c1	0	0	-66	-3	2	0
Cc1nn(CCOc2ccccc2)c(=O)n1-c1ccc(Cl)cc1	0	1	-16	-5	15*	0
O=C(CNc1cccc(Cl)c1)c1ccc(Cl)cc1	-1	0	-7	-2	nt	0
CCNC(=O)[C@H]1[C@H](CO)[C@H]2Cn3c(ccc(-c4ccccc4)c3=O)[C@H]2N1CC	1	nt	nt	nt	14*	nt
CC(C)(C)c1cc[n+](/C(C(=S)Nc2ccccc2F)=C(/[O-])c2ccc3c(c2)OCCO3)cc1	nt	8	-25	-3	2	-1
S=C(NC1CC1)N1CCN(c2ccc(Cl)cc2)CC1	nt	-2	-9	-3	0	4
SMILES	BioA inh	Y pestis TopoI	PrP UTR inh	FadD28 FP inh	TcdB inh	PfHsp40 rescue
O=C1[C@@H]2[C@H](C(=O)N1O)[C@H]1C=C[C@@H]2C1	-2	2	4	-2	nt	34*
COc1cccc(C(=O)Nc2ccc3c(c2)C(=O)N(C)C[C@H](OC)[C@H](C)CN(C)[C@@H](C)CO3)c1	-3	nt	nt	nt	-1	nt
C[C@@H](NC(=O)C[C@@H]1CC[C@@H](NC(=O)C2CC2)[C@H](CO)O1)c1ccccc1	3	nt	nt	nt	0	nt
O=C(COC(=O)CNS(=O)(=O)c1ccc2ccccc2c1)Nc1ccccc1Sc1ccccc1	nt	62*	-10	-4	0	1
CCOC(=O)c1c(C)[nH]c2c1cc(O)c1ccccc12	1	-20	-56	2	0	-2
CNC[C@@H]1Oc2cc(C#Cc3ccccn3)ccc2S(=O)(=O)N([C@@H](C)CO)C[C@H]1C	-1	nt	nt	nt	-1	nt
CCCCCCCC/C=C\CCCCCCCC(=O)NCCO	3	25	-7	15*	2	67*
COc1ccc(NC(=O)N(C)C[C@@H]2Oc3ncc(C#CCC(C)C)cc3C(=O)N([C@@H](C)CO)C[C@H]2C)cc1	nt	nt	nt	nt	0	nt
CC(=O)Nc1cc2nn(-c3ccccc3)nc2cc1Cl	-2	7	-111	0	nt	1
O=C(O)c1ccccc1NS(=O)(=O)c1ccc(NNC(=S)Nc2ccc(OC(F)F)cc2)c([N+](=O)[O-])c1	nt	-7	-12	55*	-7	0
Cc1c(Br)c(O)c(Br)c(O)c1/C=N/n1c(-c2ccccc2)n[nH]c1=S	6	-1	-16	21*	-1	0
CCCc1cc(C(=O)NNC(=S)NCC2CCCO2)cs1 (stereo not given)	0	-1	-13	-1	nt	69*
Cc1ccc(CNC(=O)c2ccc3c(=O)c(O)c(-c4ccc(C)cc4)[nH]c3c2)cc1	0	18	37	-1	1	164*
COc1ccc(OC)c2c1C(=O)C(Cl)=C(Cl)C2=O	-2	0	-6	-1	2	613*
O=C(O)c1ccc(Cn2cc(/C=C\[N+](=O)[O-])c3ccccc32)o1	-1	2	-13	1	0	1
CCOc1cc(/C=N/NC(=O)c2c(-c3ccccc3)noc2C)ccc1O	6	-3	-19	0	5	0
COc1cc(/C=C2/C(=O)NN(c3cccc(Cl)c3)C2=O)cc(OC)c1O	2	-5	-15	11*	-4	0
O=C(O)c1cc(-c2ccc(/C=N/Nc3ccc(Cl)cc3)o2)ccc1Cl	27	-9	-3	15*	nt	13
CCCCn1cnc2c(oc3nc4c(cc32)CCCC4)c1=O	1	-2	-58	-4	0	3
CN1CCN(C(=O)c2cc(COc3ccc(F)cc3Cl)on2)CC1c1ccccc1 (stereo not given)	1	15	-14	-1	0	139*
O=C1C(=Cc2ccco2)CCCC1=Cc1ccco1	-1	5	-115	0	0	1
CO[C@@H]1CN(C)C(=O)c2cc(NC(=O)NC(C)C)ccc2OC[C@@H](C)N(S(C)(=O)=O)C[C@H]1C	0	nt	nt	nt	16*	nt
COc1ccccc1NC(=O)N[C@H]1CC[C@@H](CCn2cc(-c3cccnc3)nn2)O[C@H]1CO	33	nt	nt	nt	-1	nt
COC(=O)Nc1ccc(S(=O)(=O)NNC(=O)c2c(O)c3ccccc3[nH]c2=O)cc1	-1	2	-45	nt	0	52*

Screens (PubChem BioAssay)
